Data: paper PMC7819943, “Rice protein-binding microarrays: a tool to detect cis-acting elements near promoter regions in rice”
In all, about 35,000 sequences were measured (“fluorescence intensity (a.u.)”: median about 10,000, highest 2% from about 52,000 on). The sample holds the highest values, similar sequences and a random draw of the others, so the mix is not that of the screen.

target: T1, OsWOX13 (Oryza sativa, UniProt Q5QMM3 1-267); experiment: protein-binding microarray (RPBM); PBS, 2% BSA, 51.3 ng/ul salmon testes DNA, 50 uM zinc acetate, 200 nM TF, 25 C, 1 h; high values mean tight binding; conditions: protein: recombinant; tags: N-terminal polyhistidine and DsRed monomer fusion (pET32a); label: CyDye5-dUTP incorporated in the synthesized complementary strand; 3' TTTTT single-stranded linker to array surface; dsDNA, one strand shown
T1 sequence: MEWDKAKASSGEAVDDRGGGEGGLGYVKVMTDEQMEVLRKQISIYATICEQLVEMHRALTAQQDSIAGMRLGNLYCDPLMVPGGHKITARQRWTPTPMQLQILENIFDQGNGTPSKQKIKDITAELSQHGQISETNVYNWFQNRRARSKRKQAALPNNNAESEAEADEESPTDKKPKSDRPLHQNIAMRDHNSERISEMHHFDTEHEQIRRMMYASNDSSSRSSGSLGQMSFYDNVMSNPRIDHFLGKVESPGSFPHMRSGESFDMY
Outline: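 The binding signal is fluorescence intensity per array feature (arbitrary units). Readings came from an Axon 4000B scanner after a washed, 2% BSA-blocked, double-stranded custom Agilent array had been incubated for 1 h at 25 °C with 200 nM protein and 50 µM zinc acetate. The protein was a Ni–NTA-purified transcription factor fused N-terminally to polyhistidine and DsRed, expressed in E. coli BL21-CodonPlus.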

Sequence	binding signal
CGGATTAATTAGGCTTAATAAATTCATCTCGCAGTTTCCTCGGAGTCACCTAGTGCAG	50800 fluorescence intensity (a.u.)
CATTGATGACACAAAATAGTAGCAACTAAACAAACCAGAACGGAGTCACCTAGTGCAG	6690 fluorescence intensity (a.u.)
GATGATAAATTAAGTCACAATAAATAAATAATAATAATATCGGAGTCACCTAGTGCAG	5820 fluorescence intensity (a.u.)
TGCTAACTTGAGATGAATGTCGAACTCCTAATTGCAGCTCCGGAGTCACCTAGTGCAG	3470 fluorescence intensity (a.u.)
AATAAATCTATAATTTTATGATATTATGACTTAAATCTATCGGAGTCACCTAGTGCAG	4790 fluorescence intensity (a.u.)
GCTAATCATAGACTAATTAGACTCAAAAGATTAGTCTCGCCGGAGTCACCTAGTGCAG	52800 fluorescence intensity (a.u.)
AACTAATTAATTTATTGGCAGGCACTGGCCTACCAAACCTCGGAGTCACCTAGTGCAG	53100 fluorescence intensity (a.u.)
TAATTGATGTAATTTAAATTATTCTTGGTCTTAGTGTATACGGAGTCACCTAGTGCAG	54800 fluorescence intensity (a.u.)
GGGTGTGTAAGGGTAGGTGGAGGGGTGGGTGATGCGAGATCGGAGTCACCTAGTGCAG	4470 fluorescence intensity (a.u.)
AATTACTACTACTAATTAGCTAGTAGCTAGTTTCTGTGCTCGGAGTCACCTAGTGCAG	8060 fluorescence intensity (a.u.)
TAAAATTAACGTGGACACTAATCTAGTTTAGACTTTGATTCGGAGTCACCTAGTGCAG	15500 fluorescence intensity (a.u.)
CCTAATTTCTAACATTATATTGTTGCTTAGTGTACTAACTCGGAGTCACCTAGTGCAG	18700 fluorescence intensity (a.u.)
TATATTTATTATTTGCAGTTAATTATGTTACAAATAATAACGGAGTCACCTAGTGCAG	4460 fluorescence intensity (a.u.)
ACATATGTGATTAGTATCAGTTCATCAGTAGTCTTCCAATCGGAGTCACCTAGTGCAG	18500 fluorescence intensity (a.u.)
CGTTAATCGTTGTGATTGATGTCGGATATGTTTGCCACCACGGAGTCACCTAGTGCAG	58600 fluorescence intensity (a.u.)
GAAATAGATTAATTATAGCTAAAACATTTTCTCGACCTTGCGGAGTCACCTAGTGCAG	52800 fluorescence intensity (a.u.)
GCTGACTGGATAAAATCTGATAAGCGTGAAGATGACCTTTCGGAGTCACCTAGTGCAG	21400 fluorescence intensity (a.u.)
TTGCTAATGATGAATTAATTAGGCTTAATAAATTCGTCTCCGGAGTCACCTAGTGCAG	28300 fluorescence intensity (a.u.)
AGGAGGCGGGGCGGGGCGGCGGCGGCGGCGGCGGCGCCCGCGGAGTCACCTAGTGCAG	5340 fluorescence intensity (a.u.)
ATGATGAGATTGAGGTTGATATAGATAGCTTTGATGTTGACGGAGTCACCTAGTGCAG	23200 fluorescence intensity (a.u.)
TAGATTGGCTATAGATGAATTGGAGCTAGTAGTTGGCTATCGGAGTCACCTAGTGCAG	25400 fluorescence intensity (a.u.)

Sequence	binding signal
TCCATTAACATTTGCCATTATCGTACTGACTTTCGTACGACGGAGTCACCTAGTGCAG	3710 fluorescence intensity (a.u.)
ATGCAGTAATTAATCAATTAACTAATTAACTCACCCCATGCGGAGTCACCTAGTGCAG	47800 fluorescence intensity (a.u.)
AACAATTTGATCAAGAGTTGACCGAGATAATCCCACTTGCCGGAGTCACCTAGTGCAG	4370 fluorescence intensity (a.u.)
CTGATTAGTGATTTATTTAATTTGAGGAATCATTTTGGCACGGAGTCACCTAGTGCAG	64900 fluorescence intensity (a.u.)
TTGGCCTTCAATCATTGACACTTGGACAGAACAAATCAATCGGAGTCACCTAGTGCAG	26000 fluorescence intensity (a.u.)
CTCTACAGTAAATCAAACAGTAATCACACTCCAAACAAAACGGAGTCACCTAGTGCAG	5420 fluorescence intensity (a.u.)
TGTTGATTTGCTACCCTTCCTTCCGTCCTCAACATTATCACGGAGTCACCTAGTGCAG	31600 fluorescence intensity (a.u.)
TACACTGATTAGTGGATGATGATATAGTATCTTTGTATGTCGGAGTCACCTAGTGCAG	45600 fluorescence intensity (a.u.)
TATTAAGAATTAGATTAGGATTAGGATTGTGTCAATGTTCCGGAGTCACCTAGTGCAG	4860 fluorescence intensity (a.u.)
CCAAGCAAATAATCCGATAGATTGAATCGGTGAGTTACCACGGAGTCACCTAGTGCAG	9630 fluorescence intensity (a.u.)
TCTTGATTGAAACAATCTTTTGATCCCATAATCTTGCCCGCGGAGTCACCTAGTGCAG	63700 fluorescence intensity (a.u.)
CTTACCTGCTTTAATTTATGCATAATGTTGCTTCATAAACCGGAGTCACCTAGTGCAG	6090 fluorescence intensity (a.u.)
AAAATTACAGTCTTATTTAACTAAAATTACATATGTAAATCGGAGTCACCTAGTGCAG	5170 fluorescence intensity (a.u.)
TATGAATTGACTATTATATTGGCTATGGATGATTTGTAGTCGGAGTCACCTAGTGCAG	30100 fluorescence intensity (a.u.)
AACATTGATTAATATTGGTCAAAATATTTTCAACTCTAAACGGAGTCACCTAGTGCAG	19200 fluorescence intensity (a.u.)
GCTGACGTAGATAATCTTATGCTTTCAAATTTTACGATAGCGGAGTCACCTAGTGCAG	5670 fluorescence intensity (a.u.)
CCTTAATTAATTAATTAATTACGTGCTATTTATTTCTTGGCGGAGTCACCTAGTGCAG	55300 fluorescence intensity (a.u.)
GTATGTTATTATATCAATTAGATTTATGCTAGCACTGTCGCGGAGTCACCTAGTGCAG	15200 fluorescence intensity (a.u.)
TTAAATTTAATTAAATTTAAAGCAGTTTGATTTTGACCAACGGAGTCACCTAGTGCAG	56000 fluorescence intensity (a.u.)
CCTAATTAATCTGTCATTAGCAAATATTTATTGTAGCATCCGGAGTCACCTAGTGCAG	47000 fluorescence intensity (a.u.)
TCCATTGATTGAGGAATAGTGCCAGCTTTAGATTTGCTCCCGGAGTCACCTAGTGCAG	53400 fluorescence intensity (a.u.)
